Among all 300,000 compounds or so, about 37,000 (12%) were called active. This excerpt belongs to a sample that is enriched for actives. Values without a mark were called inactive. Cut-off read from the data, not from the text of the source: active = max response mostly above about 13% (no sharp cut-off); inactive = mostly below about 14%.
Experiment: Cycloheximide Counterscreen for Small Molecule Inhibitors of Shiga Toxin; note: read at 38.3 µM for the half of the compounds with a filed dose; 0% is about no effect
Conditions: cell reporter, cycloheximide protein synthesis inhibition counterscreen; active compounds read high

Question: For `O=C(NC1CCCC1)c1cc(-c2ccccc2)on1`, which max response is on record?
Answer: The max response was 30.6% (active).

Question: Which max response does the source give for `Cc1cccc(OCC(O)CN2CCN(CCN3C(=O)c4cccc5cccc(c45)C3=O)CC2)c1C` (stereo not drawn) here?
Answer: Its max response is -8.1%.

Question: With `CCOc1cc(-c2cc(-c3ccc(NC(C)=O)cc3)nc(N)c2C#N)ccc1O` as the compound, how does the max response read?
Answer: Its max response is -3.59%.

Question: Which max response does the source give for `Cc1ccccc1NC(=O)C1CCCN(C(=O)NCc2ccccc2)C1` (stereo not drawn) here?
Answer: The max response was -2.13%.

Question: For `COc1cc(OC)c(C(=O)Nc2ccccc2-c2ccccc2)cc1OC`, which max response is on record?
Answer: The max response was -1.49%.

Question: Which max response does the source give for `CCn1cc(C(=O)NCCCN2CCCCCC2)c(=O)c2cc(S(=O)(=O)N3CCc4ccccc4C3)ccc21` here?
Answer: Its max response is -1.21%.

Question: With `CC(C)C(C)(C#N)NC(=O)CSc1nc2scc(-c3ccccc3)c2c(=O)[nH]1` (stereo not drawn) as the compound, how does the max response read?
Answer: Its max response is -4.09%.

Question: Which max response does the source give for `OCc1ccc(OCCCOc2cccc3cccnc23)cc1` here?
Answer: The max response was 1.36%.

Question: With `CCC(=O)Nc1ccc2nn(-c3ccc(F)cc3)nc2c1` as the compound, how does the max response read?
Answer: The max response was 48.7% (active).

Question: Which max response does the source give for `CC(C)Cc1nnc(NC(=O)CCc2ccccc2)s1` here?
Answer: Its max response is -1.48%.

Question: With `COc1cccc(C(=O)Nc2nnc(S(=O)(=O)N3CCCCC3)s2)c1` as the compound, how does the max response read?
Answer: The max response was -1.34%.

Question: With `CN(C(=O)CCN1C(=O)/C(=C/c2ccccc2F)SC1=S)C1CCS(=O)(=O)C1` (stereo not drawn) as the compound, how does the max response read?
Answer: Its max response is 4.42%.

Question: Which max response does the source give for `COc1cccc2cc(C(=O)NCc3ccc(C)cc3)c(=N)oc12` here?
Answer: The max response was 3.84%.

Question: Which max response does the source give for `O=C(CSc1nnc(CNC(=O)c2ccc(F)cc2)o1)Nc1ccc2c(c1)OCO2` here?
Answer: The max response was -1.02%.

Question: For `Cc1nc(N)sc1N=Nc1c(C)n(C)n(-c2ccccc2)c1=O`, which max response is on record?
Answer: Its max response is -1.65%.

Question: For `COc1ccc(C(=O)N/N=C2\CCS(=O)(=O)c3ccc(F)cc32)cc1OC`, which max response is on record?
Answer: Its max response is -4.85%.

Question: Which max response does the source give for `CCn1c(C)c(C)c2cc(C(=O)N3CCN(c4cccc(C)c4C)CC3)ccc21` here?
Answer: The max response was -3.95%.

Question: With `CCc1ccc(Nc2ncc3c(n2)CC(c2ccco2)CC3=O)cc1` (stereo not drawn) as the compound, how does the max response read?
Answer: Its max response is 26.7% (active).

Question: With `COc1ccc(-n2nc(C(=O)Nc3cc(OC)c(OC)c(OC)c3)c3ccccc3c2=O)c(OC)c1` as the compound, how does the max response read?
Answer: The max response was 7.65%.

Question: For `COC(=O)c1ccc(COC(=O)c2cnccn2)cc1`, which max response is on record?
Answer: Its max response is -1.89%.

Question: For `CCc1nnc(NC(=O)CCC(=O)N2CCN(c3cc(C)ccc3C)CC2)s1`, which max response is on record?
Answer: Its max response is -5.72%.

Question: Which max response does the source give for `CCOC(=O)NN1C(=O)c2ccccc2NC1c1cccc(O)c1` (stereo not drawn) here?
Answer: Its max response is 7.43%.

Question: For `Cc1ccc(NS(=O)(=O)c2ccc(C(C)(C)C)cc2)cn1`, which max response is on record?
Answer: The max response was -1.83%.

Question: With `O=C(Nc1ccccc1Cl)Nc1cccc2cccnc12` as the compound, how does the max response read?
Answer: The max response was 31.2% (active).

Question: Which max response does the source give for `CN(C)/C=C(/C(=O)c1ccc(F)cc1)S(=O)(=O)c1ccc(F)cc1` here?
Answer: Its max response is 27.7% (active).

Question: With `CC(C)Nc1nnc(SCC(=O)/C=C2\N(C)c3ccccc3C2(C)C)s1` as the compound, how does the max response read?
Answer: Its max response is 5.97%.

Question: With `Cc1ccc(NC(=O)CCC(=O)N/N=C/c2ccco2)c(C)c1` as the compound, how does the max response read?
Answer: The max response was -1.51%.

Question: Which max response does the source give for `CCCC1(C(=O)OCC)NC(c2ccc(N(C)C)cc2)C2C(=O)N(c3ccc4c(c3)OCCO4)C(=O)C21` (stereo not drawn) here?
Answer: The max response was -5.79%.

Question: With `CCN(CCNC(=O)C1=C(C)C(=O)OC12CCC(C)CC2)c1ccccc1` (stereo not drawn) as the compound, how does the max response read?
Answer: The max response was 3.3%.

Question: With `C=CCn1c2ccccc2c2nnc(SCc3[nH]c(=O)[nH]c3C(=O)CCCCC(=O)OCC)nc21` as the compound, how does the max response read?
Answer: The max response was 2.1%.

Question: Which max response does the source give for `Cc1nc(NC(=O)c2ccc3c(c2)OCCO3)ccc1Br` here?
Answer: Its max response is 57.9% (active).

Question: Which max response does the source give for `Cc1cccc(NC(=S)NCCN(C2CCCCC2)C2CCCC2)c1` here?
Answer: The max response was -7.35%.

Question: For `CC(=NCc1ccc2c(c1)OCO2)c1c(O)[nH]c(=O)[nH]c1=O`, which max response is on record?
Answer: The max response was -1.94%.

Question: Which max response does the source give for `CCOc1ccc(N(C)S(=O)(=O)c2cnc[nH]2)cc1` here?
Answer: Its max response is -3.61%.

Question: With `Cc1cc(C)c2nc(SCCC#N)nc(C)c2c1` as the compound, how does the max response read?
Answer: Its max response is 1.85%.

Question: Which max response does the source give for `Cc1cccc(NC(=S)NCc2ccc3[nH]c4c(c3c2)CCCC4)c1` here?
Answer: Its max response is 9.68%.

Question: For `O=C(/C=C/c1ccccc1)N/C(=C/c1ccccc1)C(=O)Nc1ccccc1O`, which max response is on record?
Answer: The max response was 8.16%.

Question: With `O=C(Cn1cc(C(=O)c2cccs2)c2ccccc21)NCc1cccs1` as the compound, how does the max response read?
Answer: Its max response is 39% (active).

Question: For `NS(=O)(=O)c1cccc(NC(=O)COC(=O)/C=C/c2ccco2)c1`, which max response is on record?
Answer: The max response was 0.371%.

Question: With `CCCCCC(=O)NC(=S)NNC(=O)c1ccc([N+](=O)[O-])cc1` as the compound, how does the max response read?
Answer: Its max response is 0.94%.

Question: For `Cc1nc2ccc(S(=O)(=O)N(C)CC(=O)NC(C)c3ccccc3)cc2s1` (stereo not drawn), which max response is on record?
Answer: Its max response is -0.483%.

Question: Which max response does the source give for `CCNc1nc(NC(C)C)nc(N2CC(=O)N(CC(=O)OCC)C2=N)n1` here?
Answer: The max response was -5.32%.

Question: For `CCC(=O)Nc1cccc(NC(=O)CSc2nnc(-c3ccc(NS(C)(=O)=O)cc3)n2C)c1`, which max response is on record?
Answer: The max response was -1.2%.

Question: With `COC(=O)c1[nH]c2ccccc2c1NC(=O)CN1CCCc2ccccc21` as the compound, how does the max response read?
Answer: The max response was 13.2%.

Question: Which max response does the source give for `O=C(C1CCN(Cc2ccc(Cl)cc2)CC1)N1CCN(Cc2ccc3c(c2)OCO3)CC1` here?
Answer: Its max response is -1.07%.

Question: With `c1ccc2[nH]c(-c3nc4ccccc4[nH]3)nc2c1` as the compound, how does the max response read?
Answer: The max response was 33.9% (active).

Question: For `N#Cc1c(-c2cccs2)nc(SCC(=O)c2ccc(Br)cc2)[nH]c1=O`, which max response is on record?
Answer: The max response was 2.73%.

Question: With `O=C(Nc1ccc(S(=O)(=O)Nc2nccs2)cc1)c1cccc(S(=O)(=O)N2CCOCC2)c1` as the compound, how does the max response read?
Answer: The max response was -1.31%.

Question: Which max response does the source give for `CC(C)N1C(=O)C2C(C(=O)NC3CCCCC3)C3C=CC2(O3)C1C(=O)NC1CCCC1` (stereo not drawn) here?
Answer: The max response was -1.06%.

Question: Which max response does the source give for `O=C(CN(C(=O)c1csnn1)c1ccc(Br)cc1)NC1CCCC1` here?
Answer: Its max response is -2.24%.

Question: Which max response does the source give for `O=C(NCCc1ccccc1)C1CCC(Cn2c(=O)c3ccccc3n(Cc3cccnc3)c2=O)CC1` (stereo not drawn) here?
Answer: Its max response is -1.63%.

Question: With `CCCc1cc(C(=O)Nc2ccc(Cl)cn2)cs1` as the compound, how does the max response read?
Answer: The max response was 30.5% (active).

Question: For `NS(=O)(=O)c1ccc(CCNC(=O)c2ccc([N+](=O)[O-])cc2[N+](=O)[O-])cc1`, which max response is on record?
Answer: Its max response is -3.47%.

Question: For `Cc1ccc(-c2nc3ccccc3[nH]2)cc1N`, which max response is on record?
Answer: The max response was 34.2%.

Question: For `COc1ccc(C(C[N+](=O)[O-])n2nc(C)cc2C)cc1` (stereo not drawn), which max response is on record?
Answer: The max response was -0.331%.

Question: Which max response does the source give for `COCCNC(=O)c1ccc2nc(Cc3ccc(OC)c(OC)c3)oc2c1` here?
Answer: Its max response is 32% (active).

Question: Which max response does the source give for `Clc1ccc(-c2nnc(SCc3nc4ccccc4s3)o2)cc1` here?
Answer: The max response was 31.5% (active).

Question: Which max response does the source give for `Cc1ccc(C(=O)Cn2cccn2)cc1` here?
Answer: Its max response is 6.54%.
